Measured values published in the supplement of paper PMC11417369.
± gives the standard deviation of the averaged measurements. The full ranking holds about 25,000 sequences; the median of “ln(normalized median fluorescence intensity)” is about 10, and the highest 2% start at about 12. The sample holds the highest values, similar sequences and a random draw of the others, so the mix is not that of the screen.

Each sequence was assayed on PfAP2-G AP2 domain (GST-tagged) (assay: gcPBM binding intensity (ln(normalized median fluorescence intensity)); higher = stronger DNA binding).
Procedure, shortened: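 DNA-binding domains from P. falciparum, fused to GST and produced in E. coli, were put on an Agilent 4 × 180k double-stranded probe array for 1 h in 1× PBS holding 1% milk, 0.2 mg/ml BSA, 0.5% salmon testes DNA and 0.03% Triton X-100. Probes were primer-extended, 36 bp long and drawn from intergenic genomic regions, with negative controls included. After Alexa488 anti-GST antibody detection and a 488 nm scan, binding intensity was set as the highest Masliner-normalised natural-log median intensity across replicate spots of either probe orientation.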

Sequence | gcPBM binding intensity (ln)
ATAAATATCATATATATACACACGTAATACATAATA [CACACA_site4001] | 9.935 ± 0.092
TAAAAAAACATATATTGTACGGAGATAATAATTTTT [XGTACX_site2946] | 10.6 ± 0.31
GAAAGAATAAAATAAACATGCAAATAAAACATAAAA [TGCATGCA_site471] | 9.81 ± 0.2
GTTTGTATAGGTTCATGTACAAAAAAAAAAAAAAAA [XGTACX_site537] | 11 ± 0.83
ATATGGAATAATACGCGTACACACATATATATATTA [XGTACX_site307] | 11.7 ± 1
TTTAAATTTTTATATTGTACTTTATTTATTTATTTA [XGTACX_site869] | 11.2 ± 0.85
ATAAAATATAAAAAAAGTACAAAAAAAAAAAAAAAA [XGTACX_site6657] | 11.2 ± 1.1
AACAATTAGAACTTTGCACACTTCTATATATTTTGT [CACACA_site674] | 9.91 ± 0.2
TATATATAAAAAAAAAGTACATATAATATAATATTT [XGTACX_site7902] | 11.5 ± 1
ATATGCCTAATAAAATGTACGTTTGTTTTATTTATT [XGTACX_site3833] | 11 ± 0.49
GTACCTATTTCATACACACACACACCCAAACAAACA [CACACA_site976] | 10.7 ± 0.51
ATAAGAAAAAGACACACACACAAAAAAAAAAAAAAA [CACACA_site2828] | 9.95 ± 0.49
TTTTTTTTTTTTTTTACACACACAAAATATTATATG [CACACA_site2471] | 9.99 ± 0.38
TTATAAAACACAAAATGTACAAAAAATTATAATTAA [XGTACX_site6859] | 10.7 ± 0.33
ATTATATAATTTAATCGTACACAAATATTTGTTAGT [XGTACX_site5913] | 11.3 ± 0.8
TAAATTTTTTTTTTTTGTACACAAAAATATAATATT [XGTACX_site8151] | 11.4 ± 0.98
TTAAAAATGATTGAATGTACAGATTAATATAATTTT [XGTACX_site7394] | 10.7 ± 0.28
TTTCTCCCATTTTTTAGTACACAAAATATATATGTA [XGTACX_site7218] | 11.7 ± 1.1
TAAAAAAAAAAAAAAGTACACACTTATAAAATATTA [CACACA_site872] | 11.6 ± 1
ATATATAATATATACACACACATGTATATATAAATA [CACACA_site1968] | 9.87 ± 0.16
AATAGTTATTCCAGGTGTACATAACATATAATTTAC [XGTACX_site1340] | 11.5 ± 0.95
ATTTTTTAAAATATTTGTACATATATAATGCATATA [XGTACX_site7026] | 11 ± 0.64
TTTCATGTTTTAAAGTGTACATAAATATATTATATG [XGTACX_site3367] | 11.5 ± 0.89

Sequence | gcPBM binding intensity (ln)
TATTTTTATAAAAACTGTACATAATAAATAAAAATA [XGTACX_site4743] | 11.1 ± 0.62
AAAAAAAAAAAAAAAAGTACACAGTAGAATTAAATG [XGTACX_site1843] | 11.7 ± 0.92
GTTTATTTTTTCATTTGTACACATAAATAAATATAT [XGTACX_site7752] | 11.5 ± 0.75
TAGTATAATATGAACACACACACACGCACAAAAAAA [CACACA_site7035] | 10.4 ± 0.2
TTAAAATTAAAAATAGGTACACATATGAACAAGGAC [XGTACX_site1180] | 11.5 ± 0.78
TTTGTTCATATGAAATGTACAAAAAAAAAAAAAAAA [XGTACX_site8849] | 10.8 ± 0.77
AAATTATTATATATATGTACGTATAATGTATTTTGT [XGTACX_site2903] | 11.5 ± 1.1
CCAGTGTGCACCTTGCGTACATATTAAATTAATTAA [XGTACX_site3729] | 11.5 ± 0.96
ATATGATTAATTAAGTGTACGTATTTATAATTATAA [XGTACX_site5783] | 11.7 ± 1
TTCCAAAAAATTATTACACACATATGAGCACATATA [CACACA_site4543] | 10.1 ± 0.18
ATAAAGTATATTATATGTACATATATATATTATATA [XGTACX_site1345] | 11.1 ± 0.52
TATATACAATATAGGTGTACATTTTTTTATCTATTT [XGTACX_site8431] | 11.3 ± 0.69
ATTTTTTTTTTTATTTTCTTTGAGATTATCTTAATT [CACACA_negctrl_site1209] | 9.78 ± 0.14
AGTAAATATATTATATGTACGTATCATAAAATATAT [XGTACX_site1567] | 11.6 ± 0.86
AAAAAAAAAAAAAAAAGTACAGACGTCAAAAAAAAA [XGTACX_site4817] | 11.6 ± 0.76
TTACAATAAATTATAGTGCAATATTTTATTTAATAT | 9.9 ± 0.26
ATATATATTTTTATAACACACAATGATGTACATTAC [CACACA_site1076] | 11.3 ± 0.84
ATAATATAACACAAATGTACAAAAAATAAATAAATA [XGTACX_site385] | 10.7 ± 0.4
ATAAATAAGATACGTACACACATATACAAAATATAC [CACACA_site3661] | 11.5 ± 0.95
CTGAACCCGTTATGGTGTACATAAAATAAGACACAG [XGTACX_site3484] | 11.6 ± 0.96
ATTATATATATCAGGTGTACGTAAAAAAAATGGACG [XGTACX_site1028] | 11.9 ± 0.81
TTTTCTCTAAAAAGGTGTACAACTAATAATGCACTG [XGTACX_site6074] | 11.7 ± 0.83
TTAATACCCAGACACACACACACAAAATAAAATACA [CACACA_site7968] | 10.2 ± 0.4

Sequence | gcPBM binding intensity (ln)
TATAAAAGGTAAGAGTGTACAAGTAAAAAATTTTTA [XGTACX_site771] | 11.2 ± 0.7
ATATATATATACATATGTACATATATATTTATACAT [XGTACX_site2463] | 11 ± 0.58
TTTTTATAAGCATAAAGTACAAATATTTTTTAGTTG [XGTACX_site4140] | 11 ± 0.59
AATAATTGTTATAGTTGTACAATACATATATTACAA [XGTACX_site30] | 11.3 ± 0.63
TTACATACATACAAGTGTACGCATATATTAATATTA [XGTACX_site4006] | 11.8 ± 1
AATTTGTTAATATTTTGTACACATAATATAAAAACA [XGTACX_site2224] | 11.3 ± 0.89
TATATATATATTATATGTACACAAGGAAATATGCAT [XGTACX_site5637] | 11.5 ± 0.75
ATATAAATAAATATATGTACACACACAAATATATAC [XGTACX_site3950] | 11.4 ± 0.73
TCTTTTAAACAGTACACACACACATATATATATATA [CACACA_site924] | 11.2 ± 0.69
GCATGGAACCATATATGTACATATATAAATAAATAA [XGTACX_site4996] | 11.2 ± 0.63
ATTCGGATCTATAAGTGTACACAATCTAGCGAAAAG [XGTACX_site3088] | 11.5 ± 0.83
AATTTTTATTTGTACACACATACATATATATTATAT [CACACA_site993] | 11.4 ± 0.83
TTTTGTAATTTTGTATGTACACATTAAAGTAATATG [XGTACX_site2401] | 11.5 ± 0.91
TTACTTATAAATAAATATACAAAAATGTTATATATA [XGTACX_negctrl_site223] | 9.625 ± 0.078
TCATTCTTGTGTTTATGTACACATATTTATATTGTA [XGTACX_site710] | 11.4 ± 0.88
TTCTTATTTTATATTTCACACATTTTTACTATACTT [CACACA_site5817] | 10.08 ± 0.071
AATAAATTAATAAGGTGTACATAAATAATTTATATA [XGTACX_site8278] | 11.5 ± 0.94
TTTTGGATGAACAGTACATGCAAAAACAAACTTGTA [TGCATGCA_site16] | 10.8 ± 0.37
ATGGTAGTGATTAAAAGTACACGTAATTGTAAAAAT [XGTACX_site387] | 11.7 ± 0.79
TTTTTATTTTTGTAGTGTACTTTATTTTTTTTGTTT [XGTACX_site8887] | 11.6 ± 0.91
TTTATGGAATAATCACGTACACACAAGAAAAAAAAA [XGTACX_site985] | 11.4 ± 0.91
AACGTGTATTTATATTGTACACATTCATACATCAAA [XGTACX_site3644] | 11.4 ± 0.95
TTTTTCATTTAGCTTTTACACACTATATATTATTGA [CACACA_site7888] | 9.905 ± 0.064

Sequence | gcPBM binding intensity (ln)
TTAGTAGTATTATGTAGTACATAATTATCATATCAT [XGTACX_site817] | 11.6 ± 1.1
TATAACATTATTTTGTGTACACATTCGGTTATATTA [XGTACX_site6310] | 12 ± 1.1
TATTTTATATGATAGGTGCATTTTTTTTTTTTTTTT [GTGCAC_site9757] | 10.4 ± 0.48
CATACATTTAAAAAGTGTACGTATATGAAAAAAGGA [XGTACX_site6512] | 11.7 ± 1.1
TATATCTCTTTATTCACACATACGTTTTAAAATAAT [CACACA_site5542] | 10.2 ± 0.13
TAATATTTATAAAATAGTACACAGAAAAAGCATTTT [XGTACX_site8948] | 11.4 ± 0.88
TTTTTTGAAAATAAAAGTACAAATTTTATATTTAAA [XGTACX_site2758] | 11 ± 0.88
ATATATATATATATATGTACGTACTCAGTTATGCCT [XGTACX_site453] | 11.7 ± 1.2
CACCCACACCAACACACACACATATATAATATATAT [CACACA_site595] | 10.3 ± 0.33
CGAAACCATATGTACACACACATATATAAATATGTA [CACACA_site7082] | 11.3 ± 0.88
GTAAGATTTCTTGTTGCATGCGGTAAAAAGTAAAAT [TGCATGCA_site469] | 10.6 ± 0.41
GTTACAGAGAATGTTGTGCACATATCAATAATATAT [GTGCAC_site9671] | 10.5 ± 0.28
CATATTCCCCCCCACACACACACACCCATACATACC [CACACA_site2303] | 11.7 ± 0.71
ATTTTGTTATTATATATATATATATATATATATATA [XGTACX_negctrl_site590] | 9.89 ± 0.49
AAATTATTTCCGTGTACACATAAATATATATTTTAT [CACACA_site5121] | 11.8 ± 0.83
TCTTTTTACACCTCTTACATAAAACAAAATAAGGGG [XGTACX_negctrl_site12] | 10.7 ± 0.38
TATATATATACATACGTACACACAAATATTAAAATA [CACACA_site1950] | 11.8 ± 1.2
TATATAATATATTAATGTACGTTATATGTATTCCTT [XGTACX_site6140] | 11.2 ± 0.81
AATAAATATATATTCACACACAAACATATATATATA [CACACA_site4023] | 10.1 ± 0.45
AAGATAAAATGATGCACACAAAAGGGTGTAATATAT [CACACA_site1706] | 10.13 ± 0.049
